Results filed as inconclusive are left out. A number with no mark means an inactive call. The source made the active and inactive calls. Calls come from the whole dose curve; as a rule, active = well fitted cell-killing curve with a large enough effect in the repeat runs; inconclusive = weak or mixed curves, or effect the other way; inactive = flat fitted curve, though single readings scatter.
% is set by controls: 0 for no effect and ±100 for the full control effect.

A short description of the assay: cAMP Responsive Elements (CRE) small molecule antagonists, cell-based qHTS assay: qHTS cell viability counter screen (AID 2060913). Note: nearly all actives have a fitted effect of over 40% in size. As to conditions: CRE-bla HEK293T viability, CellTiter-Glo luminescence, 5 h; series mostly up to 92.4 µM; viability change, negative = cytotoxic: at the top concentration. The essentials:
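CRE-bla HEK293T cells were seeded in assay medium with 10% dialyzed FBS, incubated 18 hrs at 37 C, then exposed to compounds plus 0.25 uM final NKH477 for 3 hrs. Viability was read by CellTiter-Glo luminescence after 30 min, in the same wells.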
In the case of `CC(C)NC(=O)c1ccccc1N`, the “viability change, negative = cytotoxic” value was 0.608%.

In the case of `Cc1cc2nc3c(=O)[nH]c(=O)nc-3n(C[C@H](O)[C@H](O)[C@H](O)CO)c2cc1C`, the Potency entry is “inactive”. Same read-out and setting: under `Nc1ccc(Cl)cc1Cl` stands “inactive”. As for `CCOC(=O)N1CCC(=C2c3ccc(Cl)cc3CCc3cccnc32)CC1`, the Potency entry is “inactive”.

On to `Cc1ncc(COP(=O)(O)O)c(C=O)c1O`, for which the “viability change, negative = cytotoxic” value was 6.17% [at 42.5 µM].

Take `OCc1ccccc1O`: the “viability change, negative = cytotoxic” value is -0.701% [at 42.5 µM].

Take `CC(C)CCCC(C)NCCC(C)C` (configuration not stated): the “viability change, negative = cytotoxic” value was 0.826% [at 42.5 µM]. Turning to `Cc1ccccc1S(=O)(=O)O`, the “viability change, negative = cytotoxic” value was 9.27%. For the molecule `Cc1c(N(C)CS(=O)(=O)O)c(=O)n(-c2ccccc2)n1C`, the Potency entry was “inactive”. Take `Nc1ccc2cc(S(=O)(=O)O)cc(O)c2c1N=Nc1ccccc1C(F)(F)F`: the “viability change, negative = cytotoxic” value was -7.1%.

As to `CC(=O)OC/C=C(C)/C=C/C=C(C)/C=C/C1=C(C)CCCC1(C)C`, the Potency entry is “inactive”. `CCN(CCO)CCCC(C)Nc1ccnc2cc(Cl)ccc12` (configuration not stated): the viability change, negative = cytotoxic was 24.8% [at 8.39 µM]. `CCCCCC=O`: the Potency result is “inactive”. As to `CC(C)(C)OC(=O)c1ccc(O)cc1`, the “viability change, negative = cytotoxic” value was -8.48%. Still for that read-out and setting: next, `COc1ccc(-n2nc(C(F)F)cc2-c2ccc(S(C)=O)cc2)cc1` (configuration not stated): 0.64%. As for `CCC(N)(CO)CO`, the “viability change, negative = cytotoxic” value is -12.7%. Consider `CCn1cc(C(=O)O)c(=O)c2ccc(C)nc21`, for which the Potency entry is “inactive”. For `CC(CN(CCN(CC(C)OCCO)CC(C)OCCO)CC(C)OCCO)OCCO` (configuration not stated), the “viability change, negative = cytotoxic” value was 0.359%. `O=C(CCCN1CCC(O)(c2cccc(C(F)(F)F)c2)CC1)c1ccc(F)cc1`: the “viability change, negative = cytotoxic” value was -9.15% [at 42.5 µM]. `COc1ccc([C@@H]2Sc3ccccc3N(CCN(C)C)C(=O)[C@@H]2OC(C)=O)cc1`: the “viability change, negative = cytotoxic” value was -1.51% [at 42.5 µM].

For `COC(=O)NN`, the “viability change, negative = cytotoxic” value is -6.53%. `CC(=O)O[C@]1(C(C)=O)CC[C@H]2[C@@H]3C[C@H](C)C4=CC(=O)CC[C@]4(C)[C@H]3CC[C@@]21C`: the Potency result was “inactive”.

Source of the values: PubChem BioAssay (Tox21).
